In the supplement of paper PMC13380429:

Test system: Vero E6 infected with SARS-CoV-2
Assay: inhibition of SARS-CoV-2 cytopathic effect; higher = more antiviral protection, active = above 15
Settings: 48 h

Measured: inhibition of SARS-CoV-2 cytopathic effect

CCOC(=O)c1cc(C#N)c(N2CCC(C(=O)NS(=O)(=O)Cc3ccccc3)CC2)nc1C
inactive: 1 nM 3.08% | 8.33 nM 2.38% | 100 nM 0.44% | 833.33 nM 1.19% | 10000 nM -2.86%

CC[C@@H](C)CNCC(=O)N1CCc2sccc2[C@@H]1COc1cccc(C)c1
inactive: 1 nM 2.77% | 8.33 nM 3.61% | 100 nM 2.09% | 833.33 nM 1.08% | 10000 nM -6.12%

CCCCCCCC/C=C\CCCCCCCC(=O)N[C@@H](CO)Cc1ccc(O)cc1
inactive: 1 nM 0.56% | 8.33 nM -0.46% | 100 nM 1.38% | 833.33 nM 1.23% | 10000 nM -2.65%

CN(C)C/C=C(/c1ccc(Br)cc1)c1cccnc1 [zimelidine]
inactive: 1 nM 0.58% | 8.33 nM 1.8% | 100 nM 0.96% | 833.33 nM -1% | 10000 nM -1.69%

C[C@H]1N=C(N(C)C)N=C(N)N1 [imeglimin]
inactive: 1 nM 1.51% | 8.33 nM 1.14% | 100 nM 0.07% | 833.33 nM 0.43% | 10000 nM -0.77%

CC1(C)Cc2c(-c3ccccc3)c(-c3ccc(Cl)cc3)c(CC(=O)O)n2C1 [licofelone]
inactive: 1 nM -2.87% | 8.33 nM 2.92% | 100 nM 4.49% | 833.33 nM 3.45% | 10000 nM 2.49%

C[C@@H](Oc1cc(-n2cnc3ccc(CN4CCN(C)CC4)cc32)sc1C(N)=O)c1ccccc1C(F)(F)F
inactive: 1 nM 1.38% | 8.33 nM 0.72% | 100 nM 1.12% | 833.33 nM -3.55%
active: 10000 nM 54.8%

NS(=O)(=O)OC[C@@H]1C[C@@H](n2ccc3c(N[C@H]4CCc5ccccc54)ncnc32)C[C@@H]1O [pevonedistat]
inactive: 1 nM 1.08% | 8.33 nM 1.45% | 100 nM 2.73% | 833.33 nM -1.35% | 10000 nM -9.75%

CC(=O)/N=c1/[nH]c(C)c(-c2ccc(Cl)c(S(=O)(=O)NCCO)c2)s1
inactive: 1 nM 0.03% | 8.33 nM -0.02% | 100 nM 1.03% | 833.33 nM 1.81% | 10000 nM 2.47%

C=C(C)[C@@H]1[C@H]2OC(=O)[C@@H]1[C@]1(O)C[C@H]3O[C@]34C(=O)O[C@H]2[C@]14C [picrotoxinin]
inactive: 1 nM -2.53% | 8.33 nM -1.67% | 100 nM -2.12% | 833.33 nM -3.39% | 10000 nM -2.53%

O=C/C=C/c1ccccc1 [cinnamaldehyde]
inactive: 1 nM 1.16% | 8.33 nM 2.28% | 100 nM 1.04% | 833.33 nM 3.28% | 10000 nM 5.38%

COC(=O)C[C@](O)(CCC(C)(C)O)C(=O)O[C@@H]1C(OC)=C[C@]23CCCN2CCc2cc4c(cc2[C@H]13)OCO4 [harringtonine]
inactive: 1 nM 1.51% | 8.33 nM 0.45% | 100 nM -10.7% | 10000 nM -9.74%
active: 833.33 nM 19.9%

COc1ccc(C2CNC(=O)C2)cc1OC1CCCC1 (stereo not given) [rolipram]
inactive: 1 nM 0.987% | 8.33 nM 0.267% | 100 nM -1.59% | 833.33 nM -0.223% | 10000 nM -5.08%

Cc1cc(N2CCCCC2)nc2ccccc12
inactive: 1 nM -1.33% | 8.33 nM 3.15% | 100 nM -0.88% | 833.33 nM 0.63% | 10000 nM 4.47%

Cn1c(CNc2ccc(C(=N)N)cc2)nc2cc(C(=O)N(CCC(=O)O)c3ccccn3)ccc21 [dabigatran]
inactive: 1 nM -0.46% | 8.33 nM 1.73% | 100 nM -0.12% | 833.33 nM 0.58% | 10000 nM 3.34%

CC1CCN(C(c2ccc(F)cc2)c2ccc(C(C)C(=O)O)cc2-c2ccc(C(F)(F)F)cc2)CC1 (stereo not given)
inactive: 1 nM 3.01% | 8.33 nM -0.54% | 100 nM -0.83% | 833.33 nM -0.11% | 10000 nM -6.62%

Nc1nc(Nc2ccc(S(N)(=O)=O)cc2)nn1C(=O)c1c(F)cccc1F
inactive: 1 nM 2.48% | 8.33 nM 1.33% | 100 nM 0.15% | 833.33 nM -0.22% | 10000 nM 10.8%

Nc1ccn([C@H]2CC[C@@H](CO)O2)c(=O)n1 [zalcitabine]
inactive: 1 nM -0.47% | 8.33 nM -1.89% | 100 nM -4.07% | 833.33 nM -2.84% | 10000 nM -0.03%
